High-throughput results from PubChem.
Compounds with a hit are over-represented: about 4.5% of the library has one in this group of screens.
DAX1 inh-1: DAX1 (NR0B1) inhibition, primary screen | HEK293T StAR-luciferase reporter, SF-1/DAX-1 repression relief | inhibition, % at 6.8 µM | 370,000 tested, 1.1% active | AID 652010;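 active = inhibition above the mean over all tested compounds plus 3 SD, cut at about 3.6% in these data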;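 also: higher inhibition means more luminescence from relief of DAX-1 repression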
ssDAF12 agonist: activates DAF-12 receptor from parasite S. stercoralis. HEK293 ssDAF-12/GRIP1 lit1-tk-luc reporter, luminescence; % of 3 µM dafachronic acid response. activation, % at 6.8 µM. 370,000 tested, 1% active;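 active = activation above the mean over all tested compounds plus 3 SD, cut at about 0.9% in these data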
hcDAF-12 act: activators of H. contortus DAF-12 nuclear receptor; HEK293 hcDAF-12 lit1-tk-luc reporter, luminescence; 0% DMSO, 100% Δ7-dafachronic acid; activation, % at 6.8 µM; 370,000 tested, 1.4% active; AID 652067;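 active = activation above the mean of all tested compounds plus 3 SD, cut at about 5.5% in these data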
DAX1 inh-2: inhibits human nuclear receptor DAX1; P51843; HEK293 Gal4-DAX1 luciferase reporter, luminescence; inhibition, % at 6.75 µM; 340,000 tested, 0.99% active; AID 504766;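 active = inhibition above the mean over all tested compounds plus 3 SD, cut at about 4.2% in these data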;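 also: inhibition shows as a rise in luminescence from relieved DAX1 repression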
Target sequence (P51843 207-470 limits assumed): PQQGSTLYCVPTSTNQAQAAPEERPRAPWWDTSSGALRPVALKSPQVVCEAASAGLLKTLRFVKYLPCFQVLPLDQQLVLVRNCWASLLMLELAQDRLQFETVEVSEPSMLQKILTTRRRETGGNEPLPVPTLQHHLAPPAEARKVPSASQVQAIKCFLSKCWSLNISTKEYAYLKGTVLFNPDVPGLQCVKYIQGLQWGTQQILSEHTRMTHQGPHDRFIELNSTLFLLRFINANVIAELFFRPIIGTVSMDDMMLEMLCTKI
GAA850 FXN act: frataxin GAA850 promoter activation. HEK293 lucGAA850 FXN promoter luciferase reporter, 24 h; percent of 10 µM SAHA response. activation, % at 6 µM. 360,000 tested, 0.56% active;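 active = activation above the average of all compounds screened plus 3 SD, cutoff fixed separately per campaign, cut at about 7.5% in these data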
hgDAF-12 ag: agonists of H. glycines DAF-12 nuclear receptor; AID 687014; 370,000 tested, 1.8% active; activation, % at 6.8 µM; HEK293 GAL4-hgDAF12 UAS-luciferase reporter, agonist luminescence; normalized to butyrate control;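 active = activation above a cutoff set at the mean of all screened compounds plus 3 SD, cut at about 10% in these data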
LXRb hcDAF ctr: activates human LXR-beta, counter-screen for hcDAF-12 agonists; shares compounds with hcDAF-12 act; activation, % at 6.8 µM; 3,400 tested, under 10 active; HEK293 Gal4-LXR tk-luc reporter, luminescence, 24 h; normalized: DMSO 0%, positive control 100%;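 active = mean percent activation of the reporter above a cutoff set as the average over tested compounds plus their standard deviation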
Target sequence (P55055 whole entry, looked up, the tested form may be a part): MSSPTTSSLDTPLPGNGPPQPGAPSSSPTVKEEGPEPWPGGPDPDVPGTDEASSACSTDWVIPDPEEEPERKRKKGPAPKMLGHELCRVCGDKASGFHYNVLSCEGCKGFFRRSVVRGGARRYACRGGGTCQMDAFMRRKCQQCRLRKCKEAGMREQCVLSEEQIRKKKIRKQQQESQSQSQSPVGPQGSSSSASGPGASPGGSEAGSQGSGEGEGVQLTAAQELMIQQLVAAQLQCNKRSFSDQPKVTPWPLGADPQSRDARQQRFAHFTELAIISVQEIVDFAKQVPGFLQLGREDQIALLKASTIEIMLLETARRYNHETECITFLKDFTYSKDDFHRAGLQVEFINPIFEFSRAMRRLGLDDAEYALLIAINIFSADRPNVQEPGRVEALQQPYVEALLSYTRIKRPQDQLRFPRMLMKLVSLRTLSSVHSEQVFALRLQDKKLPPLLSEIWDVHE
hcDAF12 ag: confirmation of H. contortus DAF-12 agonists; shares compounds with hcDAF-12 act; HEK293 hcDAF-12 lit1-tk-luc reporter, luminescence; % of Δ7-dafachronic acid response; activation, % at 6.8 µM; 3,400 tested, 61% active;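 active = mean activation across triplicate tests above the threshold derived from the earlier primary screen, cut at about 5.5% in these data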
hgDAF12 ag: hgDAF-12 agonism, confirmation assay; activation, % at 6.8 µM; shares compounds with hgDAF-12 ag; HEK293 GAL4-hgDAF12 luciferase reporter, agonist mode; percent of butyrate response; 3,300 tested, 80% active;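 active = mean activation over triplicate wells above the hit cutoff derived from the earlier primary screen, cut at about 11% in these data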
LXR ag 2: activates human LXR-beta, counter-screen for DAF-12 agonists; shares compounds with hgDAF-12 ag; HEK293 Gal4-LXR luciferase reporter, 24 h; activation, % at 6.8 µM; 3,300 tested, under 10 active; AID 743051;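 active = mean activation of the triplicate above a set limit carried over from the primary screen, none filed active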
Large screens that a line does not name were inactive (follow-up assays come after a bar, where shown).

C/C(CC(=O)Nc1cccc(Cl)c1Cl)=N\NC(=O)c1ccccc1N	DAX1 inh-2 4.2, hgDAF-12 ag 13.5 | hgDAF12 ag inactive | LXR ag 2 inactive
CCN(CC)C(=O)CSc1nnc(-c2ccccc2)o1	hgDAF-12 ag 18 | hgDAF12 ag 12 | LXR ag 2 inactive
COc1ccc(OC)c(CN2C(=O)CSCC2(C)c2nnnn2C2CCCC2)c1 (configuration not stated)	none (no result: DAX1 inh-2, GAA850 FXN act)
Cc1cnc(C(=O)Nc2ccc3c(c2)CCC3)cn1	DAX1 inh-1 4.1, hgDAF-12 ag 14.2 | hgDAF12 ag 16.8 | LXR ag 2 inactive
Cc1[nH]n(-c2ccccc2)c(=O)c1N=Nc1cccc(C(=O)O)c1	ssDAF12 agonist 2.2, hcDAF-12 act 8.9, hgDAF-12 ag 14 | LXRb hcDAF ctr inactive | hcDAF12 ag 12 | hgDAF12 ag 15 | LXR ag 2 inactive
O=C(Nc1cc2ccccc2oc1=O)c1ccccc1	hcDAF-12 act 11.4, hgDAF-12 ag 14.7 (no result: DAX1 inh-2) | LXRb hcDAF ctr inactive | hcDAF12 ag 9.2 | hgDAF12 ag inactive | LXR ag 2 inactive
C(=C\c1nc2ccccc2[nH]1)/c1ccccc1	hcDAF-12 act 7.2, hgDAF-12 ag 14 | LXRb hcDAF ctr inactive | hcDAF12 ag 8.1 | hgDAF12 ag 18 | LXR ag 2 inactive
COC(=O)C[C@@H]1CC[C@@H]2[C@H](COc3ccc(NC(=O)c4ccc(F)c(F)c4)cc3C(=O)N2C)O1	none (no result: DAX1 inh-2, GAA850 FXN act)
CCn1c(=O)c2cc(C(=O)NCCCOC)sc2c2ccccc21	none
CC(C)(C)OC(=O)N1CCC(N[C@@H](Cc2ccccc2)C(=O)NCC(c2ccccc2)c2ccccc2)(C(=O)NC2CCCCC2)CC1	none (no result: DAX1 inh-1, DAX1 inh-2, GAA850 FXN act)
COc1ccc(C(=O)Nc2ccc([N+](=O)[O-])cn2)cc1OC	none
O=S1(=O)N[C@H](Cc2ccccc2)COc2cccc(N3CCC[C@@H]3CO)c21	none (no result: DAX1 inh-2, GAA850 FXN act)
CCn1c(/C=C/c2ccccc2)nc2ccccc21	DAX1 inh-1 3.9, ssDAF12 agonist 1.4, hcDAF-12 act 11, hgDAF-12 ag 15 | LXRb hcDAF ctr inactive | hcDAF12 ag 12 | hgDAF12 ag 17 | LXR ag 2 inactive
COc1ccc(-c2ccc(C(=O)C3CC3)cc2)cc1	hgDAF-12 ag 15 | hgDAF12 ag 20 | LXR ag 2 inactive
Cn1c(NC(=O)c2ccc(F)cc2)nc2ccccc21	ssDAF12 agonist 1.9, hcDAF-12 act 13.9, hgDAF-12 ag 19.0 | LXRb hcDAF ctr inactive | hcDAF12 ag 14.5 | hgDAF12 ag 21.2 | LXR ag 2 inactive
CC1(C)CC(C(=O)NCCC(c2ccccc2)c2ccco2)CCO1 (configuration not stated)	none
CN(C)c1ccc(/C=C/c2nc3ccccc3c(=O)[nH]2)cc1	hcDAF-12 act 6.6, hgDAF-12 ag 19 | LXRb hcDAF ctr inactive | hcDAF12 ag 8.1 | hgDAF12 ag inactive | LXR ag 2 inactive
COc1ccc(NC(=O)C2=Cc3cccc(OC)c3OC2)cc1	hgDAF-12 ag 15 | hgDAF12 ag inactive | LXR ag 2 inactive
CC(C)[C@@H](C)/C=C/[C@@H](C)[C@H]1CC[C@@H]2[C@]1(C)CCC1[C@]23C=C[C@]2(C[C@@H](O)CC[C@]12C)N(c1ncc(C(F)(F)F)cc1Cl)O3 (some centres not stated)	none (no result: DAX1 inh-2, GAA850 FXN act)
C/C(=N/NC(=O)c1cccs1)c1c(C)[nH]n(-c2nc3ccccc3s2)c1=O	DAX1 inh-1 4.0, hcDAF-12 act 7.7, hgDAF-12 ag 16.9 | LXRb hcDAF ctr inactive | hcDAF12 ag inactive | hgDAF12 ag inactive | LXR ag 2 inactive
CC(=O)Cn1cnc2c(cnn2-c2ccc(C)c(C)c2)c1=O	hgDAF-12 ag 15 | hgDAF12 ag 12 | LXR ag 2 inactive
CCc1nnc(NC(=O)c2oc3ccc(Br)cc3c2C)s1	none
CCCn1c(=O)c(C(=O)Nc2ccccc2)c(O)c2ccccc21	none
Cc1ccn2cc(-c3cccc(NC(=O)CCC(=O)O)c3)nc2c1	none
Cc1cc(C)nc(-n2nc(C)c(Sc3ccc(F)cc3)c2N)n1	hgDAF-12 ag 13.3 | hgDAF12 ag 15.0 | LXR ag 2 inactive
Nc1ccc(-c2nc3ccc([N+](=O)[O-])cc3[nH]2)cc1	DAX1 inh-1 4.3, hgDAF-12 ag 15.7 | hgDAF12 ag 14.8 | LXR ag 2 inactive
C/C(CC(=O)Nc1cccc(Cl)c1Cl)=N\NC(=O)c1ccccc1Br	none
COc1ccc(C2C(C(=O)N3CCC(C)CC3)CC(=O)N2c2ccc(OC)cc2)cc1 (configuration not stated)	none (no result: DAX1 inh-2, GAA850 FXN act)
Nc1ccccc1SCc1cn2ccccc2n1	DAX1 inh-1 4.2, ssDAF12 agonist 1.4, hcDAF-12 act 7.4, hgDAF-12 ag 14.2 | LXRb hcDAF ctr inactive | hcDAF12 ag inactive | hgDAF12 ag 13.9 | LXR ag 2 inactive
O=C(O)C(=O)/C(=C\c1ccsc1)c1ccc2ccccc2n1	ssDAF12 agonist 3.2, hcDAF-12 act 23, hgDAF-12 ag 16 | LXRb hcDAF ctr inactive | hcDAF12 ag 14 | hgDAF12 ag 20 | LXR ag 2 inactive
O=C1CCC[C@H]2C[C@H](NCc3cccc(F)c3)CC[C@]23CCCN13	none (no result: DAX1 inh-1, DAX1 inh-2, GAA850 FXN act)
CCOc1ccccc1CNCCO	none
Cc1ccc(C(O)c2ncc(-c3ccc4ccccc4c3)[nH]2)cc1 (configuration not stated)	none (no result: DAX1 inh-2)
Cc1nc2nc(-c3ccc(F)cc3)cn2nc1C	hcDAF-12 act 7.1, hgDAF-12 ag 14 | LXRb hcDAF ctr inactive | hcDAF12 ag inactive | hgDAF12 ag 12 | LXR ag 2 inactive
